Results with a measured potency or affinity are listed apart. Active and inactive are the calls of the source.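 Rule for the calls: active = combined score above 52, rewarding potency beyond a set limit and curve height beyond a set limit; inactive = the rest.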

Chain of Broad substrate specificity ATP-binding cassette transporter ABCG2 (Homo sapiens) (Q9UNQ0 whole entry, looked up): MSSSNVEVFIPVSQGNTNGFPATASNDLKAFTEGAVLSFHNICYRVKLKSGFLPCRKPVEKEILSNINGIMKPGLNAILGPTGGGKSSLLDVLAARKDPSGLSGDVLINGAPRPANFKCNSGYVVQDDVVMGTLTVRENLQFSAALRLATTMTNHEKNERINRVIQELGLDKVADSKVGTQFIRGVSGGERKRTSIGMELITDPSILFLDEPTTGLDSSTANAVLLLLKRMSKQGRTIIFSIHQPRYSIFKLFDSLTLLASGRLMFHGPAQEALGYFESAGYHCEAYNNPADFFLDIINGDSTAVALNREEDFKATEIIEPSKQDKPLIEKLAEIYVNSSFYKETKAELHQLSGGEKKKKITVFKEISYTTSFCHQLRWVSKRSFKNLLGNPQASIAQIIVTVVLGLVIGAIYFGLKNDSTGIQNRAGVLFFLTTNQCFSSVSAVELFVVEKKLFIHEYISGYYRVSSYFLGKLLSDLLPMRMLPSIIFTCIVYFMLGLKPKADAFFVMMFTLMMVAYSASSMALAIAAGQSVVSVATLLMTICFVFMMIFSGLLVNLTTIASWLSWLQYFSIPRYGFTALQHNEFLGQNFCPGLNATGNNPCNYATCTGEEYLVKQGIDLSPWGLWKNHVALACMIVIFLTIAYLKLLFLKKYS

This assay addresses Broad substrate specificity ATP-binding cassette transporter ABCG2 (Homo sapiens) (UniProt Q9UNQ0). Description: inhibition of BCRP-mediated JC-1 efflux – Ig-MXP3 cells, flow cytometry, set 2, dose response (AID 504566). To be noted: series mostly up to 50 µM.
Take `Cc1nc2cc(-c3cccs3)nn2c(N2CCN(C(=O)c3ccco3)CC2)c1C`: the compound was classed as inactive.
For `O=S(=O)(c1ccccc1)N1CCN(c2cc(-c3ccccc3)nc3cc(-c4cccc(Cl)c4)nn23)CC1` the value was “inactive”; for `CC(=O)N1CCN(c2c(C)c(C)nc3cc(-c4ccc(Cl)cc4)nn23)CC1`, “inactive”.

The values are drawn from PubChem BioAssay AID504566 (NMMLSC, 2011).
